From PubChem BioAssay
A selection: hits, their analogues and other compounds. The true share with any hit is near 3.8%.
DSG3 Ab inh = human desmoglein-3 autoantibody binding inhibition | binding (percent of control), % at 10 µM | DSG3-coupled beads, scFv-anti-DSG3-GFP binding, flow cytometry; stronger effect = lower value | AID 588358 | 310,000 compounds, 0.48% hits;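 active = binding more than 3 SD below its plate's average and above zero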;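 note: hits lower antibody fragment binding to DSG3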
pPAFAH FP inh = inhibitors of human plasma PAF acetylhydrolase (pPAFAH); inhibition, % at 3.39 µM; recombinant pPAFAH, FP-rhodamine probe fluorescence polarization; AID 463082; 330,000 compounds, 1.5% hits;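 active = inhibition above the mean inhibition across the screen plus 3 SD, cut at about 25% in these data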;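 note: inhibitors block binding of the rhodamine activity-based probe so polarization drops; 0% = enzyme with DMSO and 100% = wells lacking pPAFAH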
Target sequence (Q13093 whole entry, looked up): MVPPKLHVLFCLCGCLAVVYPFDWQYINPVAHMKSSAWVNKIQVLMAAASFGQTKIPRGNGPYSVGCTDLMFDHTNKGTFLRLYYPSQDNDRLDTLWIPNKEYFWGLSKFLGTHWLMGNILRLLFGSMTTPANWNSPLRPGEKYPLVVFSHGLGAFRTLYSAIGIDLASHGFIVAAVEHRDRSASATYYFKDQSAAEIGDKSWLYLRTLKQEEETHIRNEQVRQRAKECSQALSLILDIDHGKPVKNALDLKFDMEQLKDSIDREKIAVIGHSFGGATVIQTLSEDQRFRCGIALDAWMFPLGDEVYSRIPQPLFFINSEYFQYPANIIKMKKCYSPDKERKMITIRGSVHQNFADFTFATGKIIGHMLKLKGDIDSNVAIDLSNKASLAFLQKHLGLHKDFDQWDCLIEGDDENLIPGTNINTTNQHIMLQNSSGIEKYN
PfM18AAP inh = PfM18AAP enzyme inhibition; inhibition, % at 7.35 µM; AID 1822; 290,000 compounds, 1.2% hits; recombinant PfM18AAP, H-Glu-NHMec fluorogenic cleavage;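 active = inhibition above the campaign mean inhibition over all tested compounds plus 3 SD, cut at about 28% in these data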;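 note: 0% = plate median of test compound wells and 100% = 2 mM ZnCl2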
PAFAH1B3 inh = PAFAH1B3 (human) inhibition; Q15102; AID 492972; inhibition, % at 3.39 µM; recombinant PAFAH1B3, FP-rhodamine probe, fluorescence polarization; 340,000 compounds, 0.28% hits;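 active = inhibition above the screen-wide average of all tested compounds plus 3 SD, cut at about 25% in these data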;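 note: 0% = enzyme with DMSO only and 100% = wells lacking PAFAH1B3 protein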
PAFAH2 inh = PAFAH2 (human) inhibition; Q99487; recombinant PAFAH2, FP-rhodamine activity probe, fluorescence polarization; inhibition, % at 3.39 µM; 340,000 compounds, 0.99% hits; AID 492956;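 active = inhibition above the mean over all tested compounds plus 3 SD, cut at about 30% in these data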;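 note: inhibitors block probe labeling of enzyme so polarization drops; 0% = enzyme with DMSO and 100% = wells lacking PAFAH2 protein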
PAFAH1B2 FP inh = inhibitors of human PAFAH1B2; recombinant PAFAH1B2, FP-rhodamine activity probe, fluorescence polarization; inhibition, % at 3.39 µM; P68402; AID 492953; 340,000 compounds, 1.2% hits;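 active = inhibition above the mean of all tested compounds plus 3 SD, cut at about 24% in these data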;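 note: 0% = enzyme with DMSO and 100% = wells lacking PAFAH1B2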
PAFAH2 confirm = PAFAH2 (human) inhibition, confirmed | 2,300 compounds, 65% hits | AID 493030 | recombinant PAFAH2, FP-rhodamine activity probe, fluorescence polarization | inhibition, % at 3.39 µM | shares compounds with PAFAH2 inh;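 active = mean inhibition over three repeats above a set limit taken from the earlier primary screen, cut at about 30% in these data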;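 note: inhibitor blocks binding of rhodamine activity probe so polarization falls; 0% = enzyme with DMSO and 100% = wells lacking PAFAH2 protein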
* marks the source's active call; other numbers are inactive results; ? = inconclusive; · = not tested or not shown.

SMILES	DSG3 Ab inh	pPAFAH FP inh	PfM18AAP inh	PAFAH1B3 inh	PAFAH2 inh	PAFAH1B2 FP inh	PAFAH2 confirm
O=C(COC(=O)C1CCCCC1)Nc1cccc(F)c1	119	10	·	4	89*	-1	79*
CC(=O)Nc1cccc(C(=O)OCC(=O)NC2CCCCCCC2)c1	?	-16	·	9	84*	-1	84*
CCOc1ncccc1C(=O)OCC(=O)c1ccc(Br)s1	96	12	·	2	50*	1	35*
Cc1c(Cl)cccc1NC(=O)COC(=O)c1ccc(CN2CCCC2=O)cc1	117	7	·	7	76*	0	67*
CC(OC(=O)c1ccc(OCC2CCCO2)cc1)C(=O)N(C)Cc1ccccc1 (configuration not stated)	102	4	·	10	-1	0	·
O=C(Nc1ncccc1O)c1cccc(S(=O)(=O)N2CCCC2)c1	103	4	·	-3	7	21	·
O=C(CCCOC(=O)c1ccc(O)cc1)c1ccccc1	118	13	·	8	50*	8	45*
CCC(CC)C(=O)OCC(=O)NC12CC3CC(CC(C3)C1)C2	106	4	-5	9	64*	10	43*
CCOC(=O)Cn1c(=O)oc2cc(S(=O)(=O)NC3CCCCC3)ccc21	98	6	4	-8	-1	5	·
O=c1oc(-c2ccccc2NS(=O)(=O)c2ccccc2)nc2ccccc12	·	-6	0	-1	77*	5	67*
CC1CCCC(NC(=O)COC(=O)c2cccc(NS(=O)(=O)/C=C/c3ccccc3)c2)C1C (configuration not stated)	104	9	4	3	46*	2	40*
O=C(CCNC(=O)c1ccccc1)OCC(=O)c1ccccc1	110	0	-5	4	33*	7	5
O=C(COC(=O)c1ccc(O)cc1)Nc1ccccc1-c1ccccc1	103	6	1	9	46*	7	39*
CC1CCCCC1NC(=O)c1cc(Cl)nc2ccccc12 (configuration not stated)	94	·	·	·	·	·	·
O=C(COC(=O)C1(c2ccccc2F)CCCC1)NCc1cccs1	110	4	-8	11	3	7	·
CC(C)Cn1c(SCC(=O)NC2CC2)nc2ccccc21	107	·	·	·	·	·	·
O=C(COC(=O)C12CC3CC(CC(C3)C1)C2)NC12CC3CC(CC(C3)C1)C2	114	23	-8	1	90*	14	86*
COc1cc(C(=O)OCC(=O)c2c[nH]c3ccccc23)ccc1OCC(=O)N1CCOCC1	131	-11	4	-5	34*	4	20
O=C(Cn1sc2ccccc2c1=O)Nc1ccc(F)cc1	53	·	·	·	·	·	·
COc1ccc(-n2c(C)cc(C(=O)Cn3nnc4ccccc4c3=O)c2C)cc1	88	-1	-13	10	73*	-5	-2
COc1ccccc1C(=O)NC(CCSC)C(=O)OC(C)C(=O)NC1CC1 (configuration not stated)	103	0	·	9	5	11	·
COc1ccccc1CNC(=O)C(=O)NCC1CCCN1S(=O)(=O)c1cc(C)ccc1C (configuration not stated)	106	·	·	·	·	·	·
O=C(OCC(=O)N1CCCc2ccccc21)c1cc(S(=O)(=O)N2CCOCC2)ccc1O	108	6	·	-3	73*	5	63*
CCN(CC)S(=O)(=O)c1ccc2c(c1)nc(CCC(=O)OCC(=O)Nc1c(F)cccc1F)n2C	100	9	6	-5	49*	9	46*
O=C(CCc1ccccc1)Nc1ccccc1C(=O)NCc1ccco1	·	5	-5	5	30*	2	30*
COc1ccc(Oc2ccc(/C=C/C(=O)c3ccc(O)cc3)cc2[N+](=O)[O-])cc1	·	-8	2	-26	-42	-16	·
